Measured values taken from PubChem BioAssay (NCI).
The panel holds about 79,000 compounds, 15% with a hit somewhere; the sample as a whole holds those more often. Unmarked numbers belong to inactive results. Active and inactive are the calls of the source. Rule as the data show it: active = growth inhibition above about 70%; inactive = the rest.

Assays:
[1] = NCI Yeast Anticancer Drug Screen. Data for the rad50 strain (AID 155);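 also: 0% = growth of vehicle-only cultures of the same strain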; settings: S. cerevisiae rad50 strain growth inhibition, hits give high values
Summary of the method: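 DNA repair mutant yeast, compound exposure, growth read-out; inhibition is taken relative to vehicle.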

[2] = NCI Yeast Anticancer Drug Screen. Data for the mec2-1 strain (AID 157); settings: S. cerevisiae mec2-1 strain, hits give high values
Summary of the method: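 Readout is yeast growth inhibition, normalised to vehicle-treated controls, in the mec2-1 strain exposed to compound.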

[3] = NCI Yeast Anticancer Drug Screen. Data for the sgs1 mgt1 strain (AID 161);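 also: 0% = growth of cultures given vehicle only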; settings: S. cerevisiae sgs1 mgt1 strain, hits give high values
Summary of the method: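 Yeast cells carrying a defined DNA-repair defect were exposed to test compounds. Growth inhibition was measured relative to vehicle-treated controls.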

[4] = NCI Yeast Anticancer Drug Screen. Data for the cln2 rad14 strain (AID 165);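 also: 0% = growth equal to vehicle treated cultures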; settings: S. cerevisiae cln2 rad14 strain, hits give high values
Summary of the method: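 Relative to vehicle controls, growth inhibition of compound-treated cln2 rad14 yeast was recorded.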

[5] = NCI Yeast Anticancer Drug Screen. Data for the bub3 strain (AID 167); settings: S. cerevisiae bub3 mutant strain, hits give high values
Summary of the method: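 In this screen, a yeast mutant lacking normal mitotic checkpoint function is challenged with compound. Relative growth versus vehicle gives the inhibition value.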

[6] = NCI Yeast Anticancer Drug Screen. Data for the mlh1 rad18 strain (AID 175); settings: S. cerevisiae mlh1 rad18 strain growth inhibition, hits give high values
Summary of the method: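 Test agents were incubated with a yeast strain of defined genotype (DNA damage repair defect). Inhibition of growth was derived by comparison with vehicle-exposed cultures.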

[7] = at 5.0 µM (retest, dose inferred, filed as 0.5)
[8] = at 50.0 µM (retest, dose inferred, filed as 5.0)

Row | Structure (SMILES) | growth inhibition [1, 7] [%] | growth inhibition [1, 8] | growth inhibition ([1]; at 50.0 µM) | growth inhibition [2, 7] [%] | growth inhibition [2, 8] | growth inhibition ([2]; at 50.0 µM) | growth inhibition [3, 7] | growth inhibition [3, 8] | growth inhibition ([3]; at 50.0 µM) | growth inhibition [4, 7] [%] | growth inhibition [4, 8] | growth inhibition ([4]; at 50.0 µM) | growth inhibition [5, 7] [%] | growth inhibition [5, 8] | growth inhibition ([5]; at 50.0 µM) | growth inhibition [6, 7] | growth inhibition [6, 8] | growth inhibition ([6]; at 50.0 µM)
1 | O=[N+]([O-])c1cc(Br)cc(Br)c1O | -2 | 19% | 61.6% | 18 | 45% | 49.6% | 10% | 38% | 40.4% | 20 | 41% | 82.7% (active) | -7 | 30% | 75.8% (active) | 2% | 56% | 68.4%
2 | CCCCCCCN(CCCCCCC)CC(=O)NC(=O)c1ccccc1 | 29 | 99% (active) | 99.4% (active) | 21 | 98% (active) | 97.2% (active) | 23% | 99% (active) | 99.5% (active) | 33 | 99% (active) | 96.8% (active) | 43 | 99% (active) | 99.3% (active) | 26% | 99% (active) | 99.3% (active)
3 | CCN(CC)CCOC(=O)c1ccc(N=Nc2ccc(O)c3ccccc23)cc1 | 0 | 99% (active) | 98.8% (active) | 4 | 100% (active) | 99.1% (active) | 6% | 99% (active) | 99% (active) | 6 | 99% (active) | 86.8% (active) | -2 | 99% (active) | 41.1% | -7% | 99% (active) | 99% (active)
4 | O=C1C=CC(=Nc2ccc(O)c3ncccc23)c2cccnc21 | 34 | 92% (active) | 94% (active) | 11 | 96% (active) | 95% (active) | 29% | 96% (active) | 95.2% (active) | -1 | 95% (active) | 86.7% (active) | 17 | 94% (active) | 95.6% (active) | 50% | 95% (active) | 92.4% (active)
5 | N=C(N)c1ccc(SCCCCCSc2ccc(C(=N)N)cc2)cc1 | 21 | 56% | 57.2% | 17 | 61% | 74% (active) | 24% | 86% (active) | 76% (active) | 22 | 57% | 44.6% | 23 | 83% (active) | 63.4% | 25% | 87% (active) | 72.3% (active)
6 | CCN(CC)CCC(=O)/C=C/c1ccc(C)cc1 | 4 | 97% (active) | 57.4% | 9 | 99% (active) | 10.9% | 4% | 99% (active) | 18.6% | 3 | 97% (active) | 50% | 7 | 99% (active) | 15.1% | 6% | 99% (active) | 24.1%
7 | Cc1cc(NC(=S)SCc2ccc(Cl)cc2)c([N+](=O)[O-])cc1C | 65 | 95% (active) | 96% (active) | 45 | 97% (active) | 98.2% (active) | 90% (active) | 96% (active) | 97.3% (active) | 42 | 92% (active) | 94.3% (active) | 53 | 97% (active) | 96.2% (active) | 98% (active) | 96% (active) | 97.2% (active)
8 | CC1=C(C(=O)OC(C)C)C(c2ccccc2[N+](=O)[O-])C(C(=O)OC(CO[N+](=O)[O-])CO[N+](=O)[O-])=C(C)N1 (configuration not stated) | 17 | 24% | 83.6% (active) | 30 | 27% | 87.7% (active) | -20% | -8% | 89.1% (active) | 2 | 22% | 83.9% (active) | -5 | 25% | 87.2% (active) | 18% | 19% | 81.7% (active)
9 | COC(=O)c1ccc(Cl)c(Cl)c1 | 1 | 20% | 8.2% | -2 | 2% | 6.75% | 2% | 11% | 11.8% | 1 | 0% | 75.3% (active) | 12 | 13% | 22% | 1% | 17% | -0.65%
10 | CN1c2ccccc2S(=O)(=O)n2c(CCc3ccccc3)nnc21 | 1 | 10% | 14.3% | 5 | 13% | -3% | 10% | 10% | -6.9% | 17 | 14% | 9.85% | 9 | 15% | -10.7% | 10% | 17% | 32.5%
11 | NC(CSC1(c2ccc(Cl)cc2)c2ccccc2-c2ccccc21)C(=O)O (configuration not stated) | 16 | 68% | 68% | 8 | 51% | 61.9% | -1% | 22% | 35.1% | -15 | 59% | 43.8% | 1 | 44% | 91.2% (active) | -2% | 55% | 74.8% (active)
12 | O=C1C=CC(=O)c2c(O)c(N3CCC[C@@H]3CO)c(Cl)c(O)c21 | 20 | 65% | 30.1% | 30 | 64% | 41.5% | 25% | 52% | 51.2% | 19 | 36% | 30.2% | 21 | 29% | 72.2% (active) | 26% | 71% (active) | 4.25%
13 | COC(=O)C1(Cc2ccccc2C)Cc2ccc(C)cc2C1=O (configuration not stated) | -1 | 22% | 49.3% | -2 | 28% | 25.9% | 13% | 47% | 64.9% | -3 | 4% | 31.8% | 9 | 71% (active) | 64.3% | -2% | 30% | 65.9%
14 | CN=C(NC1CCCCC1)c1ccc(NC(=O)c2ccc(C(=O)Nc3ccc(C(=NC)NC4CCCCC4)cc3)cc2)cc1 | 0 | 81% (active) | 69.5% | 2 | 59% | 24% | 6% | 96% (active) | 85.5% (active) | 6 | 65% | 92% (active) | -1 | 74% (active) | 33.7% | -1% | 99% (active) | 94.8% (active)
15 | COc1cc(NCC(C#N)C#N)ccc1N=Nc1ccc(Cl)cc1 | -5 | 58% | 86.2% (active) | -2 | 67% | 70.8% (active) | 4% | 72% (active) | 85.3% (active) | -7 | 46% | 76.8% (active) | -23 | 87% (active) | 79.5% (active) | -37% | 81% (active) | 82.7% (active)
16 | CCCCCCC(O)CCOC(C)=O (configuration not stated) | -3 | -3% | -19.4% | 4 | 0% | -13.2% | 1% | -3% | -2.15% | 2 | -11% | -14.8% | 4 | 1% | 33.1% | -3% | 4% | -1.6%
17 | CCCCCC(C)NCC(O)Cc1ccc(OCCCC)cc1 (configuration not stated) | 22 | 100% (active) | 99.5% (active) | 29 | 99% (active) | 99.3% (active) | 37% | 100% (active) | 99.3% (active) | 34 | 100% (active) | 98.9% (active) | 42 | 100% (active) | 99.5% (active) | 20% | 100% (active) | 99.7% (active)
18 | CC(=O)C1CCCCC1/C=C/[N+](=O)[O-] (configuration not stated) | 23 | 93% (active) | 99.5% (active) | 16 | 74% (active) | 99.7% (active) | 25% | 93% (active) | 99.1% (active) | 6 | 27% | 99% (active) | 30 | 91% (active) | 99.5% (active) | 42% | 97% (active) | 99.2% (active)
19 | CN1C(=O)CCC2[C@@H]3CC=C4C[C@@H](O)CC[C@]4(C)C3CC[C@@]21C (some centres not stated) | -3 | 27% | 16.4% | 0 | 11% | 0.3% | 1% | 59% | 69.8% | 10 | 13% | 28.8% | 22 | 66% | 57.7% | -7% | 16% | 70.8% (active)
